Among the data in PubChem BioAssay (EPA / NIEHS) are outcome and AC50 values, retold here.

Test [1] can be described thus: CCTE_Shafer_MEA_dev_interburst_interval_mean: CCTE's Neural Network Formation Assay for Mean Interburst Interval, Shafer Lab (AID 2284046).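 Note: curve fitted for decrease in interburst interval relative to DMSO.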 The procedure, abridged: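 Primary rat cortical neurons on PEI-coated 48-well MEA plates (laminin added with cells at plating) (16 electrodes/well), exposed from plating day 0 with renewal at DIV 5 and 9. Mean inter-burst interval averaged over bursting electrodes, AUC across days 5, 7, 9, 12; DMSO baseline.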

The nature of test [2]: CCTE_Shafer_MEA_dev_inter_network_spike_interval_mean: CCTE's Neural Network Formation Assay for Mean Inter-network Spike Interval, Shafer Lab (AID 2284047). The procedure, abridged: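 Mean time between consecutive network-spike peaks, recorded extracellularly (adaptive spike detection) on DIV 5, 7, 9 and 12, summarized as trapezoidal AUC. Rat cortical cultures on MEAs dosed continuously days 0–12, re-dosed at feeds; loss-of-signal fit relative to DMSO.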

The nature of test [3]: CCTE_Shafer_MEA_dev_network_spike_number: CCTE's Neural Network Formation Assay for Number of Network Spikes, Shafer Lab (AID 2284048).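 For AC50: fit as a loss of signal meaning fewer network spikes than DMSO.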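 Note: synchronized bursts across electrodes counted on days 5 7 9 12 and integrated as AUC.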 The procedure, abridged: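 Developing networks of primary rat cortical neurons are treated over 12 days starting at plating, with media and compound fully replaced on DIV 5 and 9. Network spike counts from four recording days are integrated as trapezoidal AUC.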

The nature of test [4]: CCTE_Shafer_MEA_dev_network_spike_peak: CCTE's Neural Network Formation Assay for Mean Number of Electrodes in Network Spike, Shafer Lab (AID 2284049).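 For AC50: fitted for loss of signal meaning fewer electrodes in network spikes than DMSO.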 The procedure, abridged:
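Rat cortical primary culture, 1.5 x 10^5 cells/well, 48-well MEA (16 electrodes/well). Dosing day 0 through DIV 12, full media/compound exchange DIV 5, 9. AxIS adaptive spike detection; AUC over days 5/7/9/12; loss-of-signal vs DMSO.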

The nature of test [5]: CCTE_Shafer_MEA_dev_spike_duration_mean: CCTE's Neural Network Formation Assay for Mean Spike Duration, Shafer Lab (AID 2284051).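 For AC50: potency for a decrease in mean network spike duration versus DMSO.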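 Note: mean network spike duration pooled as area under curve over DIV 5 to 12 recordings.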 An outline of the steps:
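Spontaneous activity was recorded on days 5, 7, 9 and 12 from rat cortical cultures grown on microelectrode arrays and dosed continuously from day 0, with media and compound renewed after the DIV 5 and 9 recordings. Network-spike duration was collapsed by area under the curve.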

Test [6] can be described thus: CCTE_Shafer_MEA_dev_network_spike_duration_std: CCTE's Neural Network Formation Assay for Standard Deviation of Network Spike Duration, Shafer Lab (AID 2284052).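 Note: hits are decreases in network spike duration SD versus DMSO vehicle.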 The procedure, abridged: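 Network spike duration variability was collapsed across recordings on days 5, 7, 9 and 12 by trapezoidal area-under-curve and fitted downward against DMSO. Cultures were rat cortical neurons on PEI-coated MEA plates, dosed continuously from plating, refed with compound DIV 5/9.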

A short description of test [7]: CCTE_Shafer_MEA_dev_per_network_spike_spike_number_mean: CCTE's Neural Network Formation Assay for Mean Number of Spikes in a Network Spike, Shafer Lab (AID 2284053).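 For AC50: fitted as decrease in spikes per network spike relative to DMSO.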 The procedure, abridged: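 Mean spike count within each network spike, taken in a 0.05 s window at its peak, was recorded on days 5, 7, 9 and 12 and integrated as trapezoidal area under the curve. Rat cortical cultures on MEA plates received continuous compound from day 0, refreshed at medium changes on DIV 5 and 9.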

Test [8] is described as follows: CCTE_Shafer_MEA_dev_per_network_spike_spike_percent: CCTE's Neural Network Formation Assay for Percent of Spikes in a Network Spike, Shafer Lab (AID 2284054). The procedure, abridged:
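Rat primary cortical cultures, 1.5 x 10^5 cells/well on MEA. Continuous compound exposure d0–12, medium/compound renewed DIV 5, 9. Network-spike spike % (0.05 s peak window), AUC over 4 recordings, DMSO baseline.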

Test [9] has as its system DIO2 (gene 1734). The test is described as follows: CCTE_GLTED_hDIO2: CCTE's human Deiodinase 2 (DIO2) Inhibition Assay, Great Lakes Toxicology and Ecology Division (GLTED) Lab (AID 2284050; active = hit-call score of the fitted dose curve at least 0.9, where 1 is the maximum). An outline of the steps: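 In this cell-free test, chemicals are exposed to human deiodinase type 2 for 3 hours. Released iodide is determined spectrophotometrically via the Sandell-Kolthoff method, and signal loss relative to DMSO is fitted.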

Test [10] relates to DIO3 (gene 1735). The test is described as follows: CCTE_GLTED_hDIO3: CCTE's human Deiodinase 3 (DIO3) Inhibition Assay, Great Lakes Toxicology and Ecology Division (GLTED) Lab (AID 2284055; active = hit-call score of the fitted dose curve at least 0.9, where 1 is the maximum;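 note: potency is for inhibition seen as loss of released iodide signal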). An outline of the steps:
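Enzyme activity is tracked as iodide release from substrate by recombinant human DIO3 over 3 h with chemical present. A second Sandell-Kolthoff step converts iodide to an absorbance signal, fitted relative to DMSO.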

Molecules are shown by their SMILES. Where a structure was tested more than once in an assay, its records may differ in their call. The source made the active and inactive calls. Rule for the calls, unless noted: active = hit-call score of the fitted dose curve at least 0.9, where 1 is the maximum; inactive = score below 0.9.

Consider `OCC(F)(F)OC(F)(F)C(F)(F)OC(F)(F)C(F)(F)OC(F)(F)CO`, for which the outcome in [1], in test [2], in [3], in test [4], in test [5] and in [6] was inactive. Moreover, the compound was called inactive in test [7] and in test [8].
For `O=C(O)C(F)(F)C(F)(F)C(=O)O`, the compound was called inactive in test [1], in test [2], in test [3], in [4], in [5] and in [6]. The result in [7] and in test [8] was inactive.
Regarding `CCCCCCCc1ccc(O)cc1`, the AC50 (as a rule, the midpoint of the concentration-response curve, whichever way the signal moves) in test [9] was 136 µM (active); in [10] it was 81.2 µM (active).
Turning to `CCC1(c2ccccc2)C(=O)N=C(O)NC1=O` (centres undefined), the call in test [1], in test [2], in test [3], in [4], in test [5] and in test [6] was inactive. Also, the result in [7] and in test [8] was inactive.
On to `CC(C)(C)c1ccccc1OP(=O)(Oc1ccccc1)Oc1ccccc1`, for which the compound was classed as inactive in [1], in [2], in [3], in test [4], in test [5] and in [6]. The result in test [7] and in [8] was inactive. The AC50 was 22.9 µM (active) in test [4], 25.7 µM (active) in test [5], 25.4 µM (active) in test [7] and 15 µM (active) in test [8].
Consider `O=C(O)C(F)(F)OC(F)(F)C(F)(F)OC(F)(F)C(=O)O`, for which the result in test [1], in test [2], in test [3], in test [4], in test [5] and in test [6] was inactive. The compound was called inactive in test [7] and in test [8].
As to `O=C(O)C1C(C(=O)O)C2(Cl)C(Cl)=C(Cl)C1(Cl)C2(Cl)Cl` (centres undefined), the compound was classed as inactive in test [1], in test [2], in test [3], in test [4], in test [5] and in test [6]. Also, the compound was called inactive in test [7] and in test [8].
For the compound `CCCCC(CC)COP(=O)(Oc1ccccc1)Oc1ccccc1` (centres undefined), the compound was called inactive in test [1], in test [2], in test [3], in test [5], in test [6] and in test [7]. For the same compound, the result in test [8] was inactive. In [4], the AC50 is 1.67 µM (active).
`O=S(=O)(F)C(F)(F)C(F)(F)C(F)(F)C(F)(F)C(F)(F)C(F)(F)C(F)(F)C(F)(F)F`: the AC50 in test [10] was 28.4 µM (active).
For `OCC(F)(F)OC(F)(F)C(F)(F)OC(F)(F)C(F)(F)OC(F)(F)F`, the compound was classed as inactive in test [1], in test [2], in test [3], in test [5], in test [6] and in [7]. For the same compound, in [8], the outcome was inactive. Moreover, in test [4], the AC50 is 0.818 µM (active).
Take `OCC(F)(F)OC(F)(F)C(F)(F)OC(F)(F)CO`: the compound was called inactive in test [1], in [2], in test [3], in [4], in [5] and in [6]. In addition, the call in test [7] and in test [8] was inactive.
Consider `CCCCC(CC)COC(=O)c1c(Br)c(Br)c(Br)c(Br)c1C(=O)OCC(CC)CCCC` (centres undefined), for which the result in test [1], in test [2], in test [3], in test [5], in test [6] and in test [7] was inactive. Further, in test [8], the compound was called inactive. For the same compound, the AC50 in [4] was 0.33 µM (active).
As for `O=C(O)C(F)(F)OC(F)(F)C(F)(F)OC(F)(F)F`, the result in test [1], in test [2], in [3], in test [4], in [5] and in [6] was inactive. Moreover, the compound was called inactive in [7] and in [8].
Take `O=C(O)C(F)(OC(F)(F)C(F)(F)C(F)(F)F)C(F)(F)F` (centres undefined): the compound was classed as inactive in test [1], in test [2], in test [3], in test [4], in [5] and in test [6]. In addition, the compound was classed as inactive in [7] and in [8]. For the same compound, in test [3], the AC50 is 0.402 µM (active).
